Screens (PubChem)
Compounds with a hit are over-represented: about 9.1% of the library has one in this group of screens.
D1 allo mod: allosteric modulators of human D1 dopamine receptor | P21728 | HEK293 D1, CRE-luciferase, dopamine EC30 potentiation; actives deviate in either direction | B-score at 10 µM | 58,000 compounds, 5.9% hits;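 active means luminescence count or its row- and column-corrected plate score outside the 99.7% band of the plate's sample wells, on either side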
mHtt clearance: compounds clearing mutant huntingtin protein; HeLa Exon1htt(103Q)mCFP, aggregate imaging; zero = plate's median compound well; inhibition, % at 1.5 µM; 47,000 compounds, 0.42% hits; AID 853;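 active means inhibition of aggregate fluorescence above about 70%, also judged a hit by eye on the cell image, limit read from the data, passing the limit was not always enough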;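 further: cells exposed to compound for three days before fixation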
M1 agonist: M1 muscarinic receptor agonism. CHO-M1 cells, Fluo-4 calcium fluorescence, agonist mode; active compounds read high. 64,000 compounds, 3% hits. B-score at 10 µM;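 active means fluorescence rise, raw or as B-score row- and column-corrected plate score, outside the 99.7% band of its plate's samples, either direction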
M1 antagonist: blocks the rat M1 muscarinic receptor response to acetylcholine. 64,000 compounds, 3.4% hits. CHO-M1 cells, Fluo-4 calcium, ACh EC80 antagonist mode; active compounds read low. B-score at 10 µM. AID 628;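 active means calcium fluorescence response, raw or row-and-column corrected B-score, differing from the plate sample mean either way at a set confidence level, mostly lower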
Target sequence (P08482 whole entry, looked up): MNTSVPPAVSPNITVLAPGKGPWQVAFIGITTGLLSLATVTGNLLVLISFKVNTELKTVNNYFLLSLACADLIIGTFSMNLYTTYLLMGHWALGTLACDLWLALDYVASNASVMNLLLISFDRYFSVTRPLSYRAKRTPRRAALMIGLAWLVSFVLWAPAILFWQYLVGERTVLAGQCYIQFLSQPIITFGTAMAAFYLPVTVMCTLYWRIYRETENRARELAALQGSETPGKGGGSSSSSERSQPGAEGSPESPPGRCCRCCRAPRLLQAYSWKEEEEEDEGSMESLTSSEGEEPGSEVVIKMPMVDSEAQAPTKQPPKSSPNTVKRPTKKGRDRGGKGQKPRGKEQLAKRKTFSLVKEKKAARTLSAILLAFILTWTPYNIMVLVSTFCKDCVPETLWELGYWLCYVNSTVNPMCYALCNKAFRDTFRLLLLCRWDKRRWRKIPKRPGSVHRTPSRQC
The depositor's hits bear a star; i = inactive; ? = inconclusive; / = not tested or not shown.

SMILES	D1 allo mod	mHtt clearance	M1 agonist	M1 antagonist
Cc1cccc2cc(CN(Cc3nnnn3Cc3ccco3)C3CCCC3)c3nnnn3c12	1.52	24.2	-0.394	2.41*
Clc1ccc(Cc2noc(Cc3ccccc3)n2)cc1Cl	-0.0318	-67.0	-0.266	1.85*
O=S1(=O)Nc2c(ccc3cccnc23)-c2ccccc21	-3.6*	/	0.516	-0.649
O=c1[nH]c2ccc(S(=O)(=O)Nc3ccc(-c4nnc5n4CCCCC5)cc3)cc2o1	-5.01*	/	-0.0592	0.73
CCN1C(=O)C(C)S/C1=N\S(=O)(=O)c1ccc(Cl)s1 (configuration not stated)	-0.425	-36.4	-0.446	-0.122
CC1(C)N=C(N)NC(Nc2ccccc2)=N1	/	-30.2	/	/
CCCOc1ccc(N2CC(C(=O)Nc3ccccc3F)CC2=O)cc1 (configuration not stated)	-0.628	11.4	-0.566	0.601
Cc1cccc(NC(=O)c2ccc(S(=O)(=O)N3CCCCC3)cc2)n1	0.483	/	-2.61*	-2.45
CCN(CC)CC(=O)Nc1cc(C)c2c(=O)oc3ccccc3c2n1	0.645	/	0.721	0.0259
O=C(CCN1C(=O)COc2ccccc21)NCCCN1CCN(c2ccccc2F)CC1	-3.09*	-40.0	0.436	0.593
Cc1c(C#N)c2ncn(Cc3ccccc3)c(=O)c2n1-c1ccccc1	13.3*	56.8	0.278	-0.0126
CN1CCN(S(=O)(=O)c2ccc(NC(=O)c3ccc(F)cc3)cc2)CC1	-1.4	/	0.2	3.46*
COc1ccc2noc3c2c1C(=O)c1ccccc1-3	5.05*	/	354*	-12*
COC(=O)c1cc(NC(=O)CSc2nncn2C)cc(C(=O)OC)c1	/	39.3	/	/
COc1ccc2oc(=O)c(C(=O)N3CCN(c4ccccc4)CC3)cc2c1	-0.712	17.7	-0.00959	0.168
CCOc1ccccc1OCCCCCc1c(C)n[nH]c1C	-2.42*	/	0.125	-1.81
Clc1ccccc1-c1nn2c(-c3ccccn3)nnc2s1	/	/	0.404	-0.231
Cc1ccc(C)c(N(CC(N)=O)S(C)(=O)=O)c1	1.03	-93.3	0.0671	2.14*
Clc1ccccc1-c1nc(-c2cccnc2)no1	-1.53*	-102.8	1.25	0.987
Cc1cccc2cc(C#N)c(N3CCN(C)CC3)nc12	-2.21*	-38.2	1.24	-0.0656
Cc1ccc(S(=O)(=O)NCCN(CCNS(=O)(=O)c2ccc(C)cc2)S(C)(=O)=O)cc1	-5.28*	-24.8	1.03	-0.275
CCOC(=O)CN1CC23C=CC(O2)C(C(=O)Nc2ccc(C(C)=O)cc2)C3C1=O (configuration not stated)	0.615	-108.5	-0.69	0.183
O=C(NCc1ccccn1)C1CCC(=O)N1C1CCCCC1 (configuration not stated)	/	-150.4	/	/
CC(=O)C1=C(O)C=C(c2ccco2)CC1c1ccco1 (configuration not stated)	0.00659	/	1.5	-0.137
CC1Cc2ccccc2N1C(=O)CSc1nnnn1Cc1ccccc1 (configuration not stated)	/	/	0.549	-1.58
SMILES	D1 allo mod	mHtt clearance	M1 agonist	M1 antagonist
Cc1nn(Cc2n[nH]c(=S)n2Cc2ccccc2)c(C)c1Cl	/	10.2	/	/
COc1c(C)cccc1C(=O)Nc1ccc(N2CCN(S(C)(=O)=O)CC2)cc1	-0.00277	-46.2	0.161	0.0405
CCc1nc(N)c(C#N)c(-c2cccn2C)c1C	0.631	/	-0.103	0.16
CCCCC(=O)Nc1cc(NC(=O)CCCC)cc(C(=O)O)c1	-4.18*	8.2	0.684	-0.291
CCOC(=O)n1c(=O)oc2cc(S(=O)(=O)N3CCCCC3)ccc21	-0.0393	3.1	0.153	-1.33
CCC(C)NC(=O)CCNS(=O)(=O)c1ccc(Br)cc1 (configuration not stated)	-0.716	/	-0.00554	-0.385
COc1ccccc1CNc1nc2nc(C)cc(=O)n2[nH]1	-0.135	-108.9	/	/
COc1ccccc1-n1cnnc1SCC(=O)Nc1nc(C)c(Cl)cc1Cl	/	20.9	/	/
Cc1[nH]nc2c1C1(CCN(Cc3ccccc3)CC1)C(C#N)=C(N)O2	-0.457	/	4.06*	0.35
Nn1c(SCc2ccccc2)nnc1-c1ccco1	-0.475	/	-0.422	1.06
Cn1c(-c2ccccc2)cc2c3no[n+]([O-])c3ccc21	-1.26	i	0.182	0.139
C/C(=C\C(=O)c1ccc(C)o1)Nc1ccc(C(=O)O)cc1C	0.181	/	0.0653	3.04*
Cc1ccc2cc(C#N)c(NCCNC(=O)C3CC3)nc2c1C	-0.519	-22.0	-0.874	1.43
CN(C)c1nc(N)nc(-c2cccnc2)n1	4.61*	/	-0.0174	-0.666
c1ccc(-c2nc(NCCCn3ccnc3)c3oc4ccccc4c3n2)cc1	/	12.1	/	/
CC(NS(=O)(=O)c1ccc(Cl)cc1)C(c1cccs1)N1CCN(C)CC1 (configuration not stated)	/	77.3*	-0.314	-1.31
CCOc1ncccc1C(=O)OCc1cc(=O)n2c(n1)sc1ccccc12	-0.114	/	0.0208	-0.188
CCN(CC)S(=O)(=O)c1ccc(C(=O)OCCN2C(=O)CCC2=O)cc1	-4.9*	/	1.23	0.433
CCCCOC(=O)n1c(SCC(=O)N(C)C)nc2ccccc21	-7.31*	48.7	-0.182	-1.02
O=C(CCn1ccc2ccccc21)Nc1ccc(N2CCOCC2)cc1	-0.989	26.5	0.105	0.179
CCC(CC)C(=O)Nc1cc(NC(=O)C(CC)CC)cc(C(=O)O)c1	-0.125	-44.2	-1.01	0.95
CCCCCC(=O)Nc1ccc2oc(-c3cccnc3)nc2c1	0.794	70.6*	-1.12	0.656
Cc1cc(C)c2c(n1)sc1c(N3CCOCC3)ncnc12	2.83*	?	-0.847	0.317
Cc1nc2cc(N3CCN(C)CC3)c(NC(=O)Cc3ccccc3)cc2c(=O)n1Cc1ccccc1	-2.41*	-18.5	0.0385	0.181
Cc1onc(-c2ccccc2Cl)c1C(=O)N1CCc2ccccc21	-2.78*	/	0.626	-0.0242
SMILES	D1 allo mod	mHtt clearance	M1 agonist	M1 antagonist
CCCC(=O)Nc1ccc(-c2nc3cc(C)ccc3o2)cc1	-5.1*	/	-0.0578	-1.23
Cc1cn(C(=O)c2cccc(Br)c2)c(C)n1	7.98*	/	0.132	0.309
CC(C)(C)C(=O)Nc1sc2c(c1C#N)CCCCC2	/	33.7	/	/
Cc1ccc(C(=O)COC(=O)CCC(=O)NC2CCCCC2)cc1C	/	-8.8	/	/
Nc1nc(N)nc(-c2ccccc2)n1	0.984	/	-0.387	0.626
COc1cc2[nH]c(=O)c(C(=O)NCCCN3CCCCC3)c(O)c2cc1OC	-4.33*	-43.2	0.294	-0.0999
CCCCC(=O)Nc1cccc(-c2nnc(-c3ccccc3)o2)c1	0.0785	43.7	2.67*	-1.06
Cn1c(CCNC(=O)c2ccco2)nc2cc(NC(=O)c3ccco3)ccc21	0.0548	/	0.0786	0.193
